Sampled rows, rich in hits. Any-hit rate of the full collection: about 0.87%.
KAT2A inh: qHTS Assay for Inhibitors of GCN5L2; 0.21% of 390,000 active; GCN5L2 HAT assay, ThioGlo1 CoA-SH fluorescence; Histone acetyltransferase KAT2A (Homo sapiens), Q92830; Potency, µM (doses to about 58.9 µM), without a hit: at the highest dose activity change, negative = inhibition, hits mostly inhibitors
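GCN5L2 (20 nM) in 50mM HEPES pH 7.5, 0.1mM EDTA, 0.01% Tween-20 preincubated 15 min with compounds at room temperature. Reaction started with H3(1-25) 75uM, acetyl-CoA 70uM, ThioGlo1 50uM; CoA-thiol fluorescence (Ex340/Em540) read at 0 and 20 min.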
BLM helicase inh: qHTS Assay for Inhibitors of Bloom's syndrome helicase (BLM); Potency, µM (titrated, usually from 56.1 µM), for inactives: top-dose activity change, negative = inhibition, actives largely listed as inhibitors; recombinant BLM DNA unwinding, fluorescence dequenching; 0.2% of 350,000 active; RecQ-like DNA helicase BLM (Homo sapiens), P54132; AID 2528, 2010;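 also: plate controls were vehicle for no effect and no enzyme for full effect; nearly all actives have a fitted effect of over 35% in size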
APE1 inh: qHTS Assay for Inhibitors of the Human Apurinic/apyrimidinic Endonuclease 1 (APE1). recombinant APE1, TAMRA/BHQ-2 abasic DNA cleavage fluorescence. 0.35% of 350,000 active. Potency, µM (titrated, usually from 65.8 µM), without a hit: at the top dose activity change, negative = inhibition, actives largely listed as inhibitors;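 also: plate controls were vehicle for no effect and reference inhibitor for full effect; nearly all actives have a fitted effect of over 55% in size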
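Enzyme (0.75 nM final) and test compound are incubated 15 min at room temperature before adding 50 nM quenched THF abasic-site duplex. Cleavage dequenches TAMRA, followed at 525/598 nm over three reads one minute apart.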
RECQ1 inh: qHTS Assay for Inhibitors of RecQ-Like Dna Helicase 1 (RECQ1). RECQ1 DNA unwinding, red fluorescence kinetic read. Potency, µM (titrated, usually from 57.3 µM), inactives show top-dose activity, negative = inhibition, actives largely listed as inhibitors. 0.54% of 240,000 active. AID 2549, 2010;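 also: plate controls were vehicle for no effect and no enzyme for full effect; nearly all actives have a fitted effect of over 30% in size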
Target sequence (P46063 whole entry, looked up): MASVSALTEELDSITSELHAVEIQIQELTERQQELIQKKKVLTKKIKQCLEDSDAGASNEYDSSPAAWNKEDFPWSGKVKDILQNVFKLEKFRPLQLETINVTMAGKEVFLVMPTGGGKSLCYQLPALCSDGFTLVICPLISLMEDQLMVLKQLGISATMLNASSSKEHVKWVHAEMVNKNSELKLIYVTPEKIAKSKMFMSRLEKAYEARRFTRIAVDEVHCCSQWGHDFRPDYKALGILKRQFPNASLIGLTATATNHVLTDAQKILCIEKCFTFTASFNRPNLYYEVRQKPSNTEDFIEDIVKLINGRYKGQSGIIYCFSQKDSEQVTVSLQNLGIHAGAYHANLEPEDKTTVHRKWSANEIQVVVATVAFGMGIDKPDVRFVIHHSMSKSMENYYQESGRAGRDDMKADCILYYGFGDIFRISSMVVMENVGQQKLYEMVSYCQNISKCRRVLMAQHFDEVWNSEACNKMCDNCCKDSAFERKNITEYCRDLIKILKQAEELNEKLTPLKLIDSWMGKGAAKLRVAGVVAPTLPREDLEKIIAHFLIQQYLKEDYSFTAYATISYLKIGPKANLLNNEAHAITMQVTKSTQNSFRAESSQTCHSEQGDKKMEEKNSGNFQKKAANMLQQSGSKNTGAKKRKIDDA
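RECQ1T1 50 nM; forked duplex (20 bp + 30-nt ss tails) 200 nM, ATP 2 mM final; pH 8.0, 2 mM MgCl2, 2.5 ug/ml poly(dI-dC); 15 min compound preincubation; discontinuous kinetic read over 2 h at RT.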
TDP1 inh: qHTS Assay for Inhibitors of Tyrosyl-DNA Phosphodiesterase (TDP1); Tyrosyl-DNA phosphodiesterase 1 (Homo sapiens), Q9NUW8; recombinant TDP1, AlphaScreen DNA substrate cleavage; Potency, µM (top dose mostly 130 µM), inactives show at the top dose activity change, negative = inhibition, most hits filed as inhibitors; 0.28% of 350,000 active; AID 485290, 2010; also: nearly all actives have a fitted effect of over 40% in size
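Recombinant human Tdp1 (E. coli-expressed, 1 nM final) preincubated with compounds 15 min at room temperature, then 5'-biotin/3'-phosphotyrosine-FITC DNA substrate (15 nM final) added for 5 min. AlphaScreen beads (10 ug/ml final) added 10 min; cleavage lowers signal.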
An asterisk follows results filed as active; i = inactive; ? = inconclusive; . = no result given; ! = a repeat was not active; [ ] = remark or other dose. Calls follow the shape of the dose curve; as a rule, active = well fitted curve in the direction sought with a large enough effect; inconclusive = small, poorly fitted or top-dose-only effect, or another doubt; inactive = no such curve, though single readings can be large; an effect the other way counts as inactive or inconclusive. Unless noted, % is scaled to controls: 0 for no effect and ±100 for the full control effect; potency is read from the fitted curve at half-maximal effect.

SMILES	KAT2A inh	BLM helicase inh	APE1 inh	RECQ1 inh	TDP1 inh
C=N[C@H](C(=O)N[C@@H]1C(=O)N2[C@@H]1SC(C)(C)[C@@H]2C(=O)O)c1ccccc1	-28.6%[21.4 µM]	-3.8%[21.4 µM]	-0.7%[21 µM]	-2.5%[25.9 µM]	5.7%[56.1 µM]
CC1(C)CC(=O)c2c(oc3cc(O)c(O)cc23)C1	-5.0%	-10.6%	?	20µM*!	?
O=C(Nc1nc(-c2ccccc2)cs1)c1cccnc1	-3.9%	-2.5%	2.0%	-1.7%	4.9%
O=C(O)C1Nc2c(Cl)cc(Cl)cc2C2C=CCC12 (configuration not stated)	3.55µM*	?	13.4µM*	.	.
O=c1c([N+](=O)[O-])c(N2CCCC2)c2ccccc2n1-c1ccccc1	-5.5%	-2.6%	-2.3%	i	1.2%
CC(C)Cn1c(N)c(C(=O)COC(=O)C2Cc3ccccc3CN2S(C)(=O)=O)c(=O)n(C)c1=O (configuration not stated)	-12.6%	.	-39.1%	.	28.2µM*
CCOC(=O)c1c(-c2ccc(C)o2)csc1NC(=O)CN1CCCCC1	-13.2%	-6.0%	-1.3%	-3.9%	6.0%
CCc1ccc(S(=O)(=O)/N=C2\C=C(Nc3ccc(O)cc3)C(=O)c3ccccc32)cc1	-14.7%	-28.0%	2.0%	.	13.2%
COc1cccc(NC(=O)C(OC(=O)CNC(=O)c2ccccc2)c2ccccc2)c1 (configuration not stated)	.	.	.	.	0.3%
CCOC(=O)c1c(NC(=O)C2CC(Cl)=CCC2C(=O)O)sc2c1CCCCC2 (configuration not stated)	-27.8%	-5.0%	-23.4%	.	22.4µM*
CCOC(=O)c1[nH]c2c(c1C)C(=O)CC(c1ccco1)C2 (configuration not stated)	-18.1%	-24.9%	?	?	?
O=C(Cn1cc(CNCc2ccccc2)nn1)Nc1cc(C(F)(F)F)ccc1Cl	.	.	.	.	-0.7%
CCCc1cc(=O)oc2cc(OCC(=O)NCC3CCC(C(=O)O)CC3)ccc12 (configuration not stated)	?	2.4%	60.9%	.	.
CCN1C(=O)[C@H]2[C@H]3[C@H](O)[C@H](O)C/C(=N/NC(=O)OCc4ccccc4)[C@H]3CC[C@@H]2C1=O	.	-0.1%[12.4 µM]	11.2%[12.4 µM]	i[11.5 µM]	5.8%[21 µM]
O=C1C(=Cc2ccco2)C(=O)c2ccccc21	-4.2%	-1.0%	?	-29.8%	2.7%
Cc1ccc(NC(=O)CN2C(=O)N/C(=C\c3cccn3-c3ccc([S+](N)(=O)[O-])cc3)C2=O)cc1	.	.	7.4%	.	.
CCOc1ccccc1NC(=O)CN1C(=O)COc2ccc(S(=O)(=O)Nc3ccccc3)cc21	-2.0%	-4.9%	.	.	-2.8%
O=C(N/N=C/c1ccc([N+](=O)[O-])s1)c1cccc(Br)c1	-8.7%	-16.9%	22.4µM*	-10.2%	-13.1%
Nc1ccccc1Sc1ccc(C(=O)c2ccccc2C(=O)O)cc1[N+](=O)[O-]	20µM*	-4.6%	-2.0%	-3.8%	0.0%
COc1ccc(C2Nc3ccccc3C(=O)N2Cc2ccccc2OC)cc1COc1ccc(NC(C)=O)cc1 (configuration not stated)	.	.	.	.	-4.7%
O=c1c(-c2ccccc2)nc2cnc(N3CCNCC3)nc2n1Cc1ccc(F)cc1	17.8µM*	-7.9%	2.2%	-1.1%	.
COc1cc(F)c(S(=O)(=O)N2CCN(S(=O)(=O)c3ccc(NC(C)=O)cc3)CC2)c(F)c1	.	.	.	.	0.4%
COc1ccc(CNC(=O)c2cc3c(=O)n4ccccc4nc3n(Cc3cccnc3)c2=N)cc1	-1.3%	-10.2%	16.4%	14.1µM*	-1.6%
COc1ccc2[nH]c(=O)cc(C(=O)O)c2c1	-20.2%	-12.5%	?	-19.7%	22.4µM*
O=C(O)c1cc(C(=O)O)cc(-c2ccc(/C=c3/sc4nc5ccccc5n4c3=O)o2)c1	-12.3%	87.9%	28.2µM*	?	.
SMILES	KAT2A inh	BLM helicase inh	APE1 inh	RECQ1 inh	TDP1 inh
COc1cc(C2CC(=O)N3CN(c4ccccc4C)CSC3=C2C#N)cc(OC)c1OC (configuration not stated)	?	-11.3%	16.3%	-3.7%	0.0%
CC(C)(C)OC(=O)NCCOCCOCCOc1ccc(-c2no[n+]([O-])c2C#N)cc1	.	.	-2.4%	.	.
Cc1csc(C(=O)O)c1-n1cccc1	-2.1%	-3.2%	?	-20.7%	12.6µM*
O=c1/c(=C/c2ccccn2)sc2nc3ccccc3n12	-4.4%	-7.6%	-1.9%	-8.3%	3.8%
O=C(Cc1cc(=O)oc2cc(O)ccc12)NC(Cc1ccc(Cl)cc1)C(=O)O (configuration not stated)	28.2µM*	-0.1%	0.4%	.	.
CC(C)C[C@@H](CC(=O)N[C@@H](CCCN)CC(=O)N[C@@H]1CCNC[C@H]1C(=O)N[C@H](CC(=O)N[C@@H](CCC(=O)O)CC(=O)O)Cc1ccccc1)NC(=O)[C@@H]1CCCC[C@H]1N	.	-2.8%	-5.2%	-5.1%	0.6%
Cc1cccc2cc(C(c3nnnn3C(C)(C)C)N(Cc3ccco3)CC3CCCO3)c(=O)[nH]c12 (configuration not stated)	-9.1%	-14.1%	28.2µM*	-8.3%	.
CC(=O)C1=C(c2ccccc2)NC(=O)NC1c1ccc(O)c(O)c1 (configuration not stated)	-3.7%	-8.0%	39.8µM*	-3.1%	-5.1%
CC(C)(C)n1ncc2c(=O)n(Cc3ccc(Cl)c(OC(F)(F)F)c3)cnc21	.	.	-6.5%	.	.
O=C(CN1CCN(C(=O)c2ccco2)CC1)Nc1c2c(nc3c1CCC3)CCCC2	-10.9%	-2.6%	-9.9%	-0.7%	89.1µM*
CCOc1ccc(C(=O)NCCCCNC(=O)c2ccc(OCC)cc2)cc1	35.5µM*	-11.4%	8.9%	.	1.9%
CCN1CCCc2cc(CN(CCN3CCOCC3)C(=S)Nc3ccc(OC)cc3)ccc21	-6.2%	0.1%	6.31µM*	-5.8%	2.6%
COC(=O)c1sc(-c2cccs2)cc1NC(=O)/C=C/C(=O)O	-12.7%	15.8µM*	-3.2%	-6.6%	0.0%
O=C(O)CC12CC3CC(C1)CC(n1ncc(NCc4ccccc4Cl)c(Cl)c1=O)(C3)C2	-6.2%	-1.4%	1.5%	-2.0%	.
O=C(O)c1ccccc1-c1c2cc(Br)c(=O)c(Br)c-2oc2c(Br)c(O)c(Br)cc12	22.4µM*	28.2µM*	?	31.6µM*	-13.4%
COc1ccc(C(=O)n2cnc3ccccc32)cc1	-0.1%	-2.4%	-0.7%	.	.

Bioassay records as filed in PubChem.
